The source of these data is the supplement of paper PMC9023506.

Structures are written as SMILES. Counter-ions that a name gives are not always drawn.

The subject of this experiment is Danio rerio larvae (5 dpf). Nature of the experiment: optomotor response to green moving lines, difference vs DMSO (percentage points (treated minus DMSO)); higher = more of the behaviour than the DMSO vehicle control. The conditions noted are these: 10 µM; exposure time: 3 h pre-incubation + 3 h imaging. As for the experimental part: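 5-dpf wild-type zebrafish larvae were imaged in 96-well plates. They were treated with 190 Tocris FDA-approved drugs at 10 µM (1 µl/ml DMSO) for 3 h before and 3 h during imaging at 28.5 °C, 48 larvae per drug. Automated image analysis gave % time moving and optomotor responses. Values are drug group mean minus DMSO vehicle mean (n=844), in percentage points, for 10 behaviours.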
Regarding `CC(C)C[C@H]1C(=O)N2CCC[C@H]2[C@]2(O)O[C@](NC(=O)[C@@H]3C=C4c5cccc6[nH]c(Br)c(c56)C[C@H]4N(C)C3)(C(C)C)C(=O)N12` [Bromocriptine mesylate], the “optomotor response to green moving lines” value was -20.3.
With `CN1C[C@H](C(=O)N[C@]2(C)O[C@@]3(O)[C@@H]4CCCN4C(=O)[C@H](Cc4ccccc4)N3C2=O)C[C@@H]2c3cccc4[nH]cc(c34)C[C@H]21` [Dihydroergotamine mesylate], the “optomotor response to green moving lines” value came out at 16.2.
In the case of `C=C1C[C@@H]2[C@H](CC[C@]3(C)C(=O)CC[C@@H]23)[C@@]2(C)C=CC(=O)C=C12` [Exemestane] it was 9.98; in that of `CC[C@@H](C(N)=O)N1CCCC1=O` [Levetiracetam], 4.63.
For `C=CCN1C[C@H](C(=O)N(CCCN(C)C)C(=O)NCC)C[C@@H]2c3cccc4[nH]cc(c34)C[C@H]21` [Cabergoline], the “optomotor response to green moving lines” value is -10.2.
In the case of `N[C@@H]1C[C@H]1c1ccccc1` [Tranylcypromine hydrochloride] it was 0.888.
In the case of `CC(O)(CS(=O)(=O)c1ccc(F)cc1)C(=O)Nc1ccc(C#N)c(C(F)(F)F)c1` (stereo unspecified) [Bicalutamide] it was 1.12; in that of `COc1cc2c(cc1OC)C1CC(=O)C(CC(C)C)CN1CC2` (stereo unspecified) [Tetrabenazine], -9.74.
In the case of `COc1ccc(C(CN(C)C)C2(O)CCCCC2)cc1` (stereo unspecified) [Venlafaxine hydrochloride] it was 1.84.
Regarding `O=c1[nH]c2ccccc2n1C1CCN(CCCC(c2ccc(F)cc2)c2ccc(F)cc2)CC1` [Pimozide], the “optomotor response to green moving lines” value was -16.3.
In the case of `CCN(C)C(=O)Oc1cccc([C@H](C)N(C)C)c1` [Rivastigmine tartrate] it was -8.15.
